# According to paper PMC7862700, “An all-to-all approach to the identification of sequence-specific readers for epigenetic DNA modifications on cytosine”:
# Columns and labels:
# Assay in all cases: DAPPL (digital affinity profiling via proximity ligation, sequencing); 10 mM Tris-HCl pH 7.5, 50 mM NaCl, 1 mM DTT, 4% glycerol, room temperature, 30 min; GST-TFs on glutathione beads, 16-mer random dsDNA library, 0.1% formaldehyde crosslink after washing; high values mean tight binding
# FEV = target: T1, FEV (Homo sapiens, UniProt Q99581 1-238); settings: protein: recombinant; tags: N-terminal GST; dsDNA, one strand shown
# T1 sequence: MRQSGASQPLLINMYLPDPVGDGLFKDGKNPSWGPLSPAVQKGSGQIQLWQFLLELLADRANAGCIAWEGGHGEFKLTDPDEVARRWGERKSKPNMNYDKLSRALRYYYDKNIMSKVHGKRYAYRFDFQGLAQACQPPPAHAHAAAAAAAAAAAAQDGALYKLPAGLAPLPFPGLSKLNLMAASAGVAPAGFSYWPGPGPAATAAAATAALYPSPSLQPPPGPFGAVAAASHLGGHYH
# Outline: (§1)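 The binding signal reported is, for every hexamer, its read frequency for a factor over its read frequency for the tag-only sample. Reads came from pools of yeast-expressed, GST-fused human transcription factors on glutathione beads, barcoded with DNA and mixed with that sample, which were incubated with 200 nmole of a random double-stranded 16-mer DNA library in Tris/NaCl/DTT/glycerol buffer at room temperature for 30 min. After washing, the pools were crosslinked with 0.1% formaldehyde, proximity-ligated with BsaI/T4 ligase for 1 h at 37 °C, PCR-amplified and sequenced on an Illumina NextSeq500.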
# ETV5 = ETV5 (Homo sapiens, UniProt P41161 1-510); settings: protein: recombinant; tags: N-terminal GST; dsDNA, one strand shown
# Outline: as §1
# HSF1 = HSF1 (Homo sapiens, UniProt Q00613 1-529); settings: protein: recombinant; tags: N-terminal GST; chain copies: 3; dsDNA, one strand shown
# Outline: as §1
# SPIC = target: T2, SPIC (Homo sapiens, UniProt Q8N5J4 1-248); settings: protein: recombinant; tags: N-terminal GST; dsDNA, one strand shown
# T2 sequence: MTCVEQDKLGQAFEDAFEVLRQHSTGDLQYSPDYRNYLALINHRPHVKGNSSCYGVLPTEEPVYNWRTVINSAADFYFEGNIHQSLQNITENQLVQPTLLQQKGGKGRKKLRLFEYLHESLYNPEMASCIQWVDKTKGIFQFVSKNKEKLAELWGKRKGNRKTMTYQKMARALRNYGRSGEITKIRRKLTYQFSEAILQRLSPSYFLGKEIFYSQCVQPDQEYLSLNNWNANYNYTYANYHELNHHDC
# Outline: as §1
# ELF4 = ELF4 (Homo sapiens, UniProt Q99607 1-663); settings: protein: recombinant; tags: N-terminal GST; dsDNA, one strand shown
# Outline: as §1
# ETV2 = target: T3, ETV2 (Homo sapiens, UniProt O00321 1-342); settings: protein: recombinant; tags: N-terminal GST; dsDNA, one strand shown
# T3 sequence: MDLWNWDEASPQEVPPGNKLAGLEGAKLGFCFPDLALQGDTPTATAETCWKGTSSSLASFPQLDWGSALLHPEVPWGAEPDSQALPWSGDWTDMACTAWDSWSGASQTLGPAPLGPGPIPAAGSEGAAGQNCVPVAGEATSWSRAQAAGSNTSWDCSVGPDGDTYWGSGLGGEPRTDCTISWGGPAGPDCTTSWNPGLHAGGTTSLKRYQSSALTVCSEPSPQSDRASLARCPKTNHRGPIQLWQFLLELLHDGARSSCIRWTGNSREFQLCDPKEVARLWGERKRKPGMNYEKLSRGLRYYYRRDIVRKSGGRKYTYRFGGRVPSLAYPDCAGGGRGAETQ
# Outline: as §1
# CRX = CRX (Homo sapiens, UniProt O43186 1-299); settings: protein: recombinant; tags: N-terminal GST; dsDNA, one strand shown
# Outline: as §1
# ETV1 = ETV1 (Homo sapiens, UniProt P50549 1-477); settings: protein: recombinant; tags: N-terminal GST; dsDNA, one strand shown
# Outline: as §1
# ERF = target: T4, ERF (Homo sapiens, UniProt P50548 1-548); settings: protein: recombinant; tags: N-terminal GST; dsDNA, one strand shown
# T4 sequence: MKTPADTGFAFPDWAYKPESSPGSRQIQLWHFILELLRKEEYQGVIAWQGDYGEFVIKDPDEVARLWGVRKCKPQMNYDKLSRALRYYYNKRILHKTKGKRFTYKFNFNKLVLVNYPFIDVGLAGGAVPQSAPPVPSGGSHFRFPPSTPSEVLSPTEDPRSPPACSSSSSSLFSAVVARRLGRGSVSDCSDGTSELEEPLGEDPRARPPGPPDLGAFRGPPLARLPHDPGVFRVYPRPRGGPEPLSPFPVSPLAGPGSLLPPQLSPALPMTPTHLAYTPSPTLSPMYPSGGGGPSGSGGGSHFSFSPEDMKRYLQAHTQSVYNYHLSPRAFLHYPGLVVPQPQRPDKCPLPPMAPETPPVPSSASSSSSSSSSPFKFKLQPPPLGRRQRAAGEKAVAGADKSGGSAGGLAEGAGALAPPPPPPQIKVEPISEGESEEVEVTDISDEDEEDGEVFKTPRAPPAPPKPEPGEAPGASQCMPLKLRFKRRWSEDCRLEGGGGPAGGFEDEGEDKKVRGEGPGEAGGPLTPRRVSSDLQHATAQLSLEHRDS
# Outline: as §1
# ETV3L = target: T5, ETV3L (Homo sapiens, UniProt Q6ZN32 1-361); settings: protein: recombinant; tags: N-terminal GST; dsDNA, one strand shown
# T5 sequence: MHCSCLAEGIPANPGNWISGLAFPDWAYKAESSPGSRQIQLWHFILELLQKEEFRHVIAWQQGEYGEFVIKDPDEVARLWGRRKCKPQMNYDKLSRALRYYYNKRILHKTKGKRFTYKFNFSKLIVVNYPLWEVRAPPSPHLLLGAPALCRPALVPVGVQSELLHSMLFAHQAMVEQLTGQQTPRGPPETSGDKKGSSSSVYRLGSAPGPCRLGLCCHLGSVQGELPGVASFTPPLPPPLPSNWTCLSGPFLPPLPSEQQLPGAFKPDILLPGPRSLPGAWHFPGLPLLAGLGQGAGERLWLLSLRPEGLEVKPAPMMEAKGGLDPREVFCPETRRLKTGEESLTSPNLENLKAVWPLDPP
# Outline: as §1
# ETS2 = target: T6, ETS2 (Homo sapiens, UniProt P15036 1-469); settings: protein: recombinant; tags: N-terminal GST; dsDNA, one strand shown
# T6 sequence: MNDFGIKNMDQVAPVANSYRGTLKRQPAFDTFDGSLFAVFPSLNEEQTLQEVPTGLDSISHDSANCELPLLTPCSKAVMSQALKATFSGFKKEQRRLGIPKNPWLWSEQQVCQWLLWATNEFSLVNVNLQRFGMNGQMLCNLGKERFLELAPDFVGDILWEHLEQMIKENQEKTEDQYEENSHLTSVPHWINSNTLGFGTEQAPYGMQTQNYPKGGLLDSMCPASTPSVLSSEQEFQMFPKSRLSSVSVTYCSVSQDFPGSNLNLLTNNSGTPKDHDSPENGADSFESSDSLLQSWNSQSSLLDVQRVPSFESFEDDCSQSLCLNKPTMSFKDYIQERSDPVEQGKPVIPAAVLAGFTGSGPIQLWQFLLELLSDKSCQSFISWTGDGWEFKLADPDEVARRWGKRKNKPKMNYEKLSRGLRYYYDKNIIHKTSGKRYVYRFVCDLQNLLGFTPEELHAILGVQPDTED
# Outline: as §1
# SPDEF = target: T7, SPDEF (Homo sapiens, UniProt O95238 1-335); settings: protein: recombinant; tags: N-terminal GST; dsDNA, one strand shown
# T7 sequence: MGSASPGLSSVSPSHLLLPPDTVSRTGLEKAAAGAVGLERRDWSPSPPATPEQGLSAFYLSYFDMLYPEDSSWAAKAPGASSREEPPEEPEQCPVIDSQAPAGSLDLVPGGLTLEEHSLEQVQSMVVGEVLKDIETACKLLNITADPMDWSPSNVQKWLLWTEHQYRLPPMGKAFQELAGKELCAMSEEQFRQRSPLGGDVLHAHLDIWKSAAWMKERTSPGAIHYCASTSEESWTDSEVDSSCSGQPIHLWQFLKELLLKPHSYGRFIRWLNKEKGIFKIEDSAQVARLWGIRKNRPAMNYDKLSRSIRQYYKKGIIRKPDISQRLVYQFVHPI
# Outline: as §1
# ETV7 = target: T8, ETV7 (Homo sapiens, UniProt Q9Y603 1-341); settings: protein: recombinant; tags: N-terminal GST; dsDNA, one strand shown
# T8 sequence: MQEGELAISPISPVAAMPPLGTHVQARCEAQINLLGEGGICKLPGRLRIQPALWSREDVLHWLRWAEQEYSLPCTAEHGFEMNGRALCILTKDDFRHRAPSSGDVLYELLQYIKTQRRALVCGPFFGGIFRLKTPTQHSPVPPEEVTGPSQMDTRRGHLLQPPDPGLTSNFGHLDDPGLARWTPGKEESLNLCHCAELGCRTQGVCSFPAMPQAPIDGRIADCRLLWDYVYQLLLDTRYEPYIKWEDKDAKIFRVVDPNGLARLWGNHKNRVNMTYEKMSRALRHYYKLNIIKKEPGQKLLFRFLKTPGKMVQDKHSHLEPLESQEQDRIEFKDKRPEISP
# Outline: as §1
# ETV3 = target: T9, ETV3 (Homo sapiens, UniProt P41162-2 1-143); settings: protein: recombinant; tags: N-terminal GST; dsDNA, one strand shown
# T9 sequence: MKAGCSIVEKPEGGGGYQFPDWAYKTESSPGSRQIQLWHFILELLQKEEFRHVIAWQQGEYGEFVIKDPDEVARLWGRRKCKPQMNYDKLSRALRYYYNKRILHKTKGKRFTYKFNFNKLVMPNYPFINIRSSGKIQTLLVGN
# Outline: as §1
# ETV6 = ETV6 (Homo sapiens, UniProt P41212 1-452); settings: protein: recombinant; tags: N-terminal GST; dsDNA, one strand shown
# Outline: as §1
# Sequence of ETV5 (P41161 whole entry): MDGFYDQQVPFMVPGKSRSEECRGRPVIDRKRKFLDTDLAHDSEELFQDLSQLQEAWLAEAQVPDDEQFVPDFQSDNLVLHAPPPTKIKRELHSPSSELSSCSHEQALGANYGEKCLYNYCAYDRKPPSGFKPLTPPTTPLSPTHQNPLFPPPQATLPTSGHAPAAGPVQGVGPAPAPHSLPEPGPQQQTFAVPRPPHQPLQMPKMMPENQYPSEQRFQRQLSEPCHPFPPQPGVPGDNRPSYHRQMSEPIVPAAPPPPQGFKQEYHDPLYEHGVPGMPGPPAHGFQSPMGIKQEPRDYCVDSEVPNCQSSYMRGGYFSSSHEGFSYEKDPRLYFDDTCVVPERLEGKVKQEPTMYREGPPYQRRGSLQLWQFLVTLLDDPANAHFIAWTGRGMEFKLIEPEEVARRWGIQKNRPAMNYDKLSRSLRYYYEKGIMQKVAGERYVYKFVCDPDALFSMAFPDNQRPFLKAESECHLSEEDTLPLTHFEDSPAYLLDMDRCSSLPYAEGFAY
# Sequence of HSF1 (Q00613 whole entry): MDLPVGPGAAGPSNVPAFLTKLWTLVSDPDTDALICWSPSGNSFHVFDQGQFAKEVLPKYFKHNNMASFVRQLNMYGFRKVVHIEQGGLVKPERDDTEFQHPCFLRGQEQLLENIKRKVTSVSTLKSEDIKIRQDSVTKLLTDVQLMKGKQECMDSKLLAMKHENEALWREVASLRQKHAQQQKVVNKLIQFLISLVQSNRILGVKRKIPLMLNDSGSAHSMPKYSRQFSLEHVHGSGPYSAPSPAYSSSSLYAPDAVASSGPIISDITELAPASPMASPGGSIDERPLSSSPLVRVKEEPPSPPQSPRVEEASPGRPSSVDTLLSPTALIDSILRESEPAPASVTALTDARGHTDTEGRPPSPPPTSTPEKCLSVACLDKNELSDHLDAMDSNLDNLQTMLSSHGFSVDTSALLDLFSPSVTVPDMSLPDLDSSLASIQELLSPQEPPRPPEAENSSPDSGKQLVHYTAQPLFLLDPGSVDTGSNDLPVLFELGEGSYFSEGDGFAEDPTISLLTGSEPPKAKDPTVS
# Sequence of ETV1 (P50549 whole entry): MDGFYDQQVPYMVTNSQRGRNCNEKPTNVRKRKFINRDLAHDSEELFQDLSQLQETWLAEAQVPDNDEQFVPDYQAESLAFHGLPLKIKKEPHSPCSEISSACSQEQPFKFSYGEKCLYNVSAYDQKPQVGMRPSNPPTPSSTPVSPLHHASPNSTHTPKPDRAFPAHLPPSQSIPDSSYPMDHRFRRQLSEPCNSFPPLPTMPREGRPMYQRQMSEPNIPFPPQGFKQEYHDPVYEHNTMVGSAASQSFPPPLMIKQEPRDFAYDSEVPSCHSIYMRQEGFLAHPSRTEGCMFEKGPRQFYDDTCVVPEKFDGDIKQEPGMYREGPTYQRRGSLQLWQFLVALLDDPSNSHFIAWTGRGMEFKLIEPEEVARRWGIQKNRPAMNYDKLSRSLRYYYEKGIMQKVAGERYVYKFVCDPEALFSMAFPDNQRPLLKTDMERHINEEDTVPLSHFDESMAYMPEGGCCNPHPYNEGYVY
# Sequence of ELF4 (Q99607 whole entry): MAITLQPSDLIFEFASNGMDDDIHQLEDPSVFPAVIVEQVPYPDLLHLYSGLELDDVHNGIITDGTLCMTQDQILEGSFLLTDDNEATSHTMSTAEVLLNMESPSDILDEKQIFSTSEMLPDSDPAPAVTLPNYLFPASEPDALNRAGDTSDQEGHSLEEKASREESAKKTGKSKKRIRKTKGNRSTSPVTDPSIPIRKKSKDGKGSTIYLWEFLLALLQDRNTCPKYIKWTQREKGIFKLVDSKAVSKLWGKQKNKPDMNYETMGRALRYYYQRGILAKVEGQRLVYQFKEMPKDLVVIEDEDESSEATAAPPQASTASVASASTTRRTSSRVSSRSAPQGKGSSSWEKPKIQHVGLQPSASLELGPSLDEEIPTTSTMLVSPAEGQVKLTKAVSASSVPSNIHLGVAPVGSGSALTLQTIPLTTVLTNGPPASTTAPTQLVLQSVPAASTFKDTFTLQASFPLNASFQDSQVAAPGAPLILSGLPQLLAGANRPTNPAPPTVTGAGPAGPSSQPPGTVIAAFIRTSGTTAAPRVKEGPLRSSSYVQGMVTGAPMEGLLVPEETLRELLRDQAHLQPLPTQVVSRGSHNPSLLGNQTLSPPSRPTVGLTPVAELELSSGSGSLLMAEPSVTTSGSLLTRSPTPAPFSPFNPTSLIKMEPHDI
# Sequence of CRX (O43186 whole entry): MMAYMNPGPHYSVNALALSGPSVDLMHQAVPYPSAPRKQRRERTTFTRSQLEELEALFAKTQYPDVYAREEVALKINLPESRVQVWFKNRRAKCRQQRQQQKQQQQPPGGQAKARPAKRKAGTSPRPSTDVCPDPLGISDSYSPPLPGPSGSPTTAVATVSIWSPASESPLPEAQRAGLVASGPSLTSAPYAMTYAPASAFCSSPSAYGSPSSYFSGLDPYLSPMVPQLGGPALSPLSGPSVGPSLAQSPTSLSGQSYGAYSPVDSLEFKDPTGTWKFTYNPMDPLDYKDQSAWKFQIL
# Sequence of ETV6 (P41212 whole entry): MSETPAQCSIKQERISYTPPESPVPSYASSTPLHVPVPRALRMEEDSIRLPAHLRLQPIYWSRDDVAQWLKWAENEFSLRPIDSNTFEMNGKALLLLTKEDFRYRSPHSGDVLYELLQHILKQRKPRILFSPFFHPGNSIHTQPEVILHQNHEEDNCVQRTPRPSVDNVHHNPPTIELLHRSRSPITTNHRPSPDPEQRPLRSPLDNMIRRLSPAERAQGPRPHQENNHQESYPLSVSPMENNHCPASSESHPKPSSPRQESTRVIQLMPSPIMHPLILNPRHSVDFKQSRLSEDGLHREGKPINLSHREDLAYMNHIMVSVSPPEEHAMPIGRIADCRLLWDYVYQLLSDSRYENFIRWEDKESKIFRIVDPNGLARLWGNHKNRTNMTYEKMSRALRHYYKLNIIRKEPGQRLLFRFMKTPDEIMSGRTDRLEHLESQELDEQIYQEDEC
sequence,measurement,setting,value
CGAGCT,binding signal,FEV,"1.03 fold enrichment (6-mer frequency, TF over GST control)"
same,binding signal,ETV5,"1.01 fold enrichment (6-mer frequency, TF over GST control)"
same,binding signal,HSF1,"1.24 fold enrichment (6-mer frequency, TF over GST control)"
same,binding signal,SPIC,"1.25 fold enrichment (6-mer frequency, TF over GST control)"
same,binding signal,ELF4,"1.07 fold enrichment (6-mer frequency, TF over GST control)"
same,binding signal,ETV2,"1.05 fold enrichment (6-mer frequency, TF over GST control)"
same,binding signal,CRX,"1.04 fold enrichment (6-mer frequency, TF over GST control)"
same,binding signal,ETV1,"1.15 fold enrichment (6-mer frequency, TF over GST control)"
same,binding signal,ERF,"1.09 fold enrichment (6-mer frequency, TF over GST control)"
same,binding signal,ETV3L,"1.02 fold enrichment (6-mer frequency, TF over GST control)"
same,binding signal,ETS2,"1.07 fold enrichment (6-mer frequency, TF over GST control)"
same,binding signal,SPDEF,"1.04 fold enrichment (6-mer frequency, TF over GST control)"
same,binding signal,ETV7,"1.02 fold enrichment (6-mer frequency, TF over GST control)"
same,binding signal,ETV3,"1.06 fold enrichment (6-mer frequency, TF over GST control)"
same,binding signal,ETV6,"1.01 fold enrichment (6-mer frequency, TF over GST control)"
